Measured values as given in PubChem BioAssay (EPA / NIEHS).
Records with an inconclusive call do not appear. Active and inactive are the calls of the source. The calls were made as follows: active = hit-call score of the fitted dose curve at least 0.9, where 1 is the maximum; inconclusive = response in the unintended direction; inactive = score below 0.9.

Legend:
[1] = TOX21_p53_BLA_p2_viability: Viability Assessment in the Tox21 HCT-116 p53 Agonism Beta-lactamase Assay, Phase 2 (AID 2283591);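 also: compound exposure lasted 16 h at 37 °C; actives lower the ATP signal meaning cytotoxicity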
Summary of the method: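 HCT116 p53-bla cells, 4000/well, dosed after 5 h plating (217-fold dilution of DMSO stocks) and incubated 16 h at 37C. Viability taken as cellular ATP by CellTiter-Glo luminescence after 30 min RT; signal loss marks cytotoxicity.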

[2] = TOX21_p53_BLA_p3_viability: Viability Assessment in the Tox21 HCT-116 p53 Agonism Beta-lactamase Assay, Phase 3 (AID 2283593);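 also: cells exposed to compound for 16 h before reading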
Summary of the method: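 HCT116 cells, 4000/well, dosed 5 h after plating by pin transfer (217-fold dilution from DMSO stock) and incubated 16 h at 37C, 5% CO2. Viability read as ATP luminescence with CellTiter-Glo after 30 min at room temperature.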

[3] = TOX21_p53_BLA_p4_viability: Viability Assessment in the Tox21 HCT-116 p53 Agonism Beta-lactamase Assay, Phase 4 (AID 2283597);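 also: hits lower the luminescence signal meaning cytotoxicity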
Summary of the method: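 In this multiplexed secondary endpoint, HCT116 cells (4000 per well, compound at 5 h, 16 h treatment) received CellTiter-Glo after the beta-lactamase read. Luminescence after 30 min RT reflects ATP, and falling signal marks cytotoxicity.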

[4] = target: Cellular tumor antigen p53 (Homo sapiens) (UniProt P04637); test: TOX21_p53_BLA_p5_ratio: Tox21 HCT-116 p53 Agonism Beta-lactamase Assay, Ratio, Phase 5 (AID 2283599)
Summary of the method: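 HCT-116 p53-bla cells (4000/well) plated 5 h, dosed with compound (217-fold DMSO dilution) for 16 h at 37 C; CCF4-AM substrate 2 h at room temperature. Activity is the 460/530 nm emission ratio (405 nm excitation), fitted in gain-of-signal direction versus DMSO.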

[5] = target: Cellular tumor antigen p53 (Homo sapiens) (UniProt P04637); test: TOX21_p53_BLA_p4_ratio: Tox21 HCT-116 p53 Agonism Beta-lactamase Assay, Ratio, Phase 4 (AID 2283601)
Summary of the method: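 HCT-116 p53 beta-lactamase reporter cells (4000/well) preincubated 5 h, then compound (217-fold dilution of DMSO stock) for 16 h at 37C. CCF4-AM substrate added 2 h at room temperature; 460/530 nm emission ratio fitted upward versus DMSO.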

[6] = TOX21_p53_BLA_p5_viability: Viability Assessment in the Tox21 HCT-116 p53 Agonism Beta-lactamase Assay, Phase 5 (AID 2283600)
Summary of the method: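 Here cell health was gauged by ATP levels in wells holding 4000 cells, each treated 16 h with DMSO-delivered compounds at 217-fold dilution; reduced luminescence marked toxicity.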

Sequence of Cellular tumor antigen p53 (Homo sapiens) (P04637 whole entry, looked up): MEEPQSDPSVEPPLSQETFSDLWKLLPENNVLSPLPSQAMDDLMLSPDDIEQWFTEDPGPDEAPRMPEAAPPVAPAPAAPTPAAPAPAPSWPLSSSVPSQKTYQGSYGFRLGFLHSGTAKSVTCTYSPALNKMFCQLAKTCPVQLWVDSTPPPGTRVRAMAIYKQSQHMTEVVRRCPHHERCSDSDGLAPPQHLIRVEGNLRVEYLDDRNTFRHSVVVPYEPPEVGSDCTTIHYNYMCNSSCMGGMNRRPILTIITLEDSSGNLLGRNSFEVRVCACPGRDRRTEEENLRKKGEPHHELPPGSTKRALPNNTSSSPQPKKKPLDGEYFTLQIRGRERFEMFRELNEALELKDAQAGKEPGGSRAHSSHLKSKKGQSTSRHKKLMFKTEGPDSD

SMILES | outcome [1] | outcome [2] | outcome [3] | outcome [4] | outcome [5] | outcome [6] | AC50 [1] | AC50 [2] | AC50 [3] | AC50 [6]
Oc1cccc2cc3cccc(O)c3c(O)c12 | inactive | inactive | inactive | inactive | inactive | – | – | – | – | –
CCOC(=O)C(C)O (stereo not given) | inactive | inactive | inactive | – | inactive | inactive | – | – | – | –
CC1=C(C)C(=O)C(C(CCCCCC(=O)O)c2ccccc2)=C(C)C1=O (stereo not given) | inactive | inactive | inactive | – | inactive | inactive | – | – | – | –
CCOC(=O)OCC/C(SC(=O)OCC)=C(\C)N(C=O)Cc1cnc(C)nc1N | inactive | inactive | inactive | – | – | inactive | – | – | – | –
O=C1O[C@H]2[C@H](O)[C@@H]1OC(O)[C@H]2O (stereo not given in full) | inactive | inactive | inactive | – | inactive | inactive | – | – | – | –
O=c1[nH][nH]c(=O)c2cc([N+](=O)[O-])ccc12 | inactive | inactive | inactive | – | – | inactive | – | – | – | –
Cc1ccc(C2(O)CCN(CCCC(=O)c3ccc(F)cc3)CC2)cc1 | inactive | inactive | inactive | inactive | inactive | inactive | – | – | – | –
C[C@H]1O[C@@H](O[C@H]2CC[C@@]3(C)[C@H](CC[C@@H]4[C@@H]3C[C@@H](O)[C@]3(C)[C@@H](C5=CC(=O)OC5)CC[C@]43O)C2)C[C@H](O)[C@@H]1O[C@H]1C[C@H](O)[C@H](O[C@H]2C[C@H](O)[C@H](O[C@@H]3O[C@H](CO)[C@@H](O)[C@H](O)[C@H]3O)[C@@H](C)O2)[C@@H](C)O1 | – | – | – | – | – | – | 284 nM (active) | 296 nM (active) | 337 nM (active) | 353 nM (active)
O=c1[nH]c2ccccc2n1CCCN1CCN(C(c2ccccc2)c2ccccc2)CC1 | inactive | inactive | – | – | – | inactive | – | – | 31300 nM (active) | –
Nc1cccc(S(=O)(=O)O)c1 | inactive | inactive | inactive | inactive | inactive | inactive | – | – | – | –
O=C(O)COc1nn(Cc2ccccc2)c2ccccc12 | inactive | inactive | inactive | – | inactive | inactive | – | – | – | –
Cc1cc(-c2ccc(N=Nc3c(S(=O)(=O)O)cc4cc(S(=O)(=O)O)cc(N)c4c3O)c(C)c2)ccc1N=Nc1c(S(=O)(=O)O)cc2cc(S(=O)(=O)O)cc(N)c2c1O | inactive | – | – | – | – | inactive | – | 16300 nM (active) | 20600 nM (active) | –
CC(=O)SC[C@@H](Cc1ccccc1)C(=O)NCC(=O)OCc1ccccc1 | inactive | inactive | inactive | inactive | inactive | inactive | – | – | – | –
CCN(CC)CCOCCOC(=O)C1(c2ccccc2)CCCC1 | inactive | inactive | inactive | – | inactive | inactive | – | – | – | –
Cc1ccc(Cl)cc1N | inactive | inactive | inactive | inactive | inactive | – | – | – | – | –
Cc1ccccc1CNc1ncnc2c1ncn2[C@@H]1O[C@H](CO)[C@@H](O)[C@H]1O | inactive | inactive | inactive | inactive | inactive | inactive | – | – | – | –
CC(C)C(O)(c1ccc(OC(F)(F)F)cc1)c1cncnc1 (stereo not given) | inactive | inactive | inactive | inactive | inactive | inactive | – | – | – | –
CN(C)CCOC(c1ccccc1)c1ccccc1 (tested in a mixture with another compound) | inactive | inactive | inactive | – | – | inactive | – | – | – | –
CC(C)CCOC(=O)c1ccc(N(C)C)cc1 | inactive | inactive | inactive | inactive | inactive | inactive | – | – | – | –
N#C[C@@H]1C[C@@H]2C[C@@H]2N1C(=O)[C@@H](N)C12CC3CC(CC(O)(C3)C1)C2 | inactive | inactive | inactive | inactive | inactive | inactive | – | – | – | –
CCCC(=O)O[C@]1(C(=O)COC(C)=O)CC[C@H]2[C@@H]3C[C@H](F)C4=CC(=O)C=C[C@]4(C)[C@@]3(F)[C@@H](O)C[C@@]21C | inactive | inactive | inactive | inactive | inactive | – | – | – | – | –
O=[N+]([O-])c1ccc(F)cc1F | inactive | inactive | inactive | inactive | – | inactive | – | – | – | –
N#Cc1ccc(C(=O)O)cc1 | inactive | inactive | inactive | inactive | inactive | inactive | – | – | – | –
CN(C)c1cc(NC(=O)CNC(C)(C)C)c(O)c2c1C[C@H]1C[C@H]3[C@H](N(C)C)C(=O)C(C(N)=O)=C(O)[C@@]3(O)C(=O)C1=C2O | inactive | inactive | inactive | – | – | inactive | – | – | – | –
CCN1CCOCC1 | inactive | inactive | inactive | inactive | – | inactive | – | – | – | –
CCCCCCCCCCCCCCCC(=O)OC[C@@H](NC(=O)C(Cl)Cl)[C@H](O)c1ccc([N+](=O)[O-])cc1 | inactive | inactive | inactive | – | – | inactive | – | – | – | –
NC12CC3CC(CC(C3)C1)C2 | inactive | inactive | inactive | inactive | inactive | inactive | – | – | – | –
O=C(OCC1(COC(=O)c2cccnc2)CCCC(COC(=O)c2cccnc2)(COC(=O)c2cccnc2)C1O)c1cccnc1 | inactive | inactive | inactive | – | – | inactive | – | – | – | –
